Test systems include DU-145 prostate; K-562 leukemia; MALME-3M melanoma; MDA-MB-231 breast; RXF 393 renal; SF-268 CNS; SF-295 CNS; SF-539 CNS; UACC-257 melanoma; M14 melanoma; HCT-15 colon; HT29 colon; SNB-75 CNS; SNB-19 CNS; U251 CNS; SK-MEL-5 melanoma; UACC-62 melanoma; LOX IMVI melanoma; SK-MEL-28 melanoma.
Common to all, as to experiment: NCI-60 one-dose screen, 48 h (100 = growth as untreated, 0 = no growth, -100 = all killed)
Conditions in all cases: 10 µM unless noted

The structures appear in SMILES notation. Compounds without any hit were thinned out: in the full panel of roughly 83,000, 20% have a hit.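 Plates (96-well) were seeded with cells, treated with compound at one concentration, and incubated for 48 hours before percent growth was determined.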 Values without a mark were called inactive. Activity calls are given as the source filed them. How the source made its calls: active means growth percent below 10; inactive means the rest.

As for `CC(C)(C)c1cc(C(C)(C)C)cc(S(=O)(=O)Nc2cc3ccccc3cc2C(=O)NCCN)c1`, the growth in the assay with DU-145 prostate was 22.5%; with K-562 leukemia it was -37% (active); in the assay on MALME-3M melanoma, 55%; in the assay with MDA-MB-231 breast, 5.92% (active); in the assay on RXF 393 renal it was 29.1%; in the assay on SF-268 CNS, 69.3%. The growth in the assay with SF-295 CNS was 12.4%; in the assay on SF-539 CNS it was 96%; with UACC-257 melanoma it was 81%; in the assay with M14 melanoma, -59.9% (active); in the assay on HCT-15 colon, 38.8%; with HT29 colon it was -43.7% (active). Besides, the growth in the assay on SNB-75 CNS was 63.4%; in the assay on SNB-19 CNS it was 68.9%; with U251 CNS, -21.8% (active); with SK-MEL-5 melanoma it was 81.1%; with UACC-62 melanoma, 55%; in the assay with LOX IMVI melanoma, -77.8% (active). Further, the growth in the assay with SK-MEL-28 melanoma was -44.9% (active).

Consider `O=C1OCC2=C1C(c1ccncc1)c1cc3c(cc1N2CCO)OCO3` (stereo not drawn), for which the growth in the assay on DU-145 prostate was 107%; in the assay on K-562 leukemia, 110%; in the assay on MALME-3M melanoma it was 89.9%; in the assay on MDA-MB-231 breast it was 101%; in the assay with RXF 393 renal it was 99.3%; in the assay with SF-268 CNS, 97.7%. Also, the growth is 102% in the assay with SF-295 CNS; 101% in the assay on SF-539 CNS; 99.5% in the assay with UACC-257 melanoma; 107% with M14 melanoma; 103% in the assay with HCT-15 colon; 106% in the assay with HT29 colon. Besides, the growth in the assay on SNB-75 CNS was 95.7%; in the assay on SNB-19 CNS, 100%; in the assay on U251 CNS it was 96.7%; with SK-MEL-5 melanoma, 98.6%; in the assay on UACC-62 melanoma, 94.9%; in the assay with LOX IMVI melanoma it was 99.9%. Further, in the assay on SK-MEL-28 melanoma, the growth was 102%.

As to `Cc1cc(C)nc(SC2=C(Nc3ccc(C)c(Cl)c3)C(=O)N(Cc3ccccc3)C2=O)n1`, the growth is 87.8% [30 µM] in the assay on DU-145 prostate; 32.5% [30 µM] with K-562 leukemia; 66.4% [30 µM] in the assay on MALME-3M melanoma; 39.1% [30 µM] in the assay on MDA-MB-231 breast; 51.4% [30 µM] in the assay on RXF 393 renal; 64.6% [30 µM] with SF-268 CNS. Moreover, the growth with SF-295 CNS is -3.52% [30 µM] (active); in the assay on SF-539 CNS, 85.8% [30 µM]; with UACC-257 melanoma it was 67.4% [30 µM]; with M14 melanoma, 64% [30 µM]; with HCT-15 colon, 63% [30 µM]; in the assay on HT29 colon, 46% [30 µM]. The growth is 58.9% [30 µM] with SNB-75 CNS; 78.2% [30 µM] in the assay with SNB-19 CNS; 68.8% [30 µM] in the assay with U251 CNS; 62.2% [30 µM] in the assay with SK-MEL-5 melanoma; 49.7% [30 µM] in the assay with UACC-62 melanoma; 75.9% [30 µM] in the assay with LOX IMVI melanoma. For the same compound, the growth with SK-MEL-28 melanoma was 94.2% [30 µM].

For `O=C(N(c1ccccc1)c1ccccc1)n1ccc2nc(Cl)nc(Cl)c21`, the growth was 33.8% in the assay with DU-145 prostate; 42.8% in the assay on K-562 leukemia; 58.6% in the assay on MALME-3M melanoma; 71.4% with MDA-MB-231 breast; 32.7% in the assay on RXF 393 renal; 66.3% in the assay on SF-268 CNS. Further, the growth is 74.1% with SF-295 CNS; 68% in the assay with SF-539 CNS; 70.2% with UACC-257 melanoma; 69.9% in the assay with M14 melanoma; 45.1% with HCT-15 colon; 24.6% in the assay on HT29 colon. In addition, the growth was 38.3% in the assay on SNB-75 CNS; 58.5% in the assay with SNB-19 CNS; 59.6% in the assay with U251 CNS; 64.9% in the assay with SK-MEL-5 melanoma; 51.9% in the assay with UACC-62 melanoma; 72.1% in the assay on LOX IMVI melanoma. For the same compound, in the assay with SK-MEL-28 melanoma, the growth is 80.4%.

As to `O=C(COc1cccc(/C=C2\COc3ccccc3C2=O)c1)Nc1nccs1`, the growth was 96.6% in the assay with DU-145 prostate; -80.5% (active) with K-562 leukemia; 54.2% in the assay on MALME-3M melanoma; 83.7% in the assay on MDA-MB-231 breast; 48.3% in the assay on RXF 393 renal; 70.1% in the assay with SF-268 CNS. The growth in the assay on SF-295 CNS was 112%; in the assay with SF-539 CNS it was 83.7%; in the assay on UACC-257 melanoma, 86%; in the assay with M14 melanoma it was -78.2% (active); in the assay on HCT-15 colon, -17.9% (active); in the assay with HT29 colon, -28.7% (active). Moreover, the growth in the assay with SNB-75 CNS was 77.3%; in the assay with SNB-19 CNS it was 73.5%; in the assay on U251 CNS, 22.6%; in the assay on SK-MEL-5 melanoma, 52.3%; in the assay with UACC-62 melanoma, 78.2%; in the assay with LOX IMVI melanoma, -96.8% (active). In the assay with SK-MEL-28 melanoma, the growth was -68.3% (active).

As to `COc1ccc(C(=O)COc2ccc(/C=C3\Oc4ccc(OC)cc4C3=O)cc2)cc1`, the growth in the assay with DU-145 prostate was 116%; with K-562 leukemia, 16.8%; in the assay on MALME-3M melanoma, 102%; with MDA-MB-231 breast it was 89.7%; in the assay with RXF 393 renal it was 110%; in the assay on SF-268 CNS, 121%. For the same compound, the growth with SF-295 CNS is 81.9%; with SF-539 CNS it was 104%; with UACC-257 melanoma, 94%; in the assay with M14 melanoma, 110%; in the assay with HCT-15 colon it was 102%; in the assay on HT29 colon, 110%. The growth in the assay with SNB-75 CNS is 101%; in the assay on SNB-19 CNS it was 92.7%; with U251 CNS, 93%; in the assay on SK-MEL-5 melanoma, 97.5%; in the assay with UACC-62 melanoma, 90.1%; in the assay with LOX IMVI melanoma, 77.3%. Moreover, the growth with SK-MEL-28 melanoma was 137%.

As for `C#CCOc1ccc2ncnc(Nc3cccc(CNC(=O)C=C)c3)c2c1`, the growth was 108% [8.25 µM] with DU-145 prostate; 104% [8.25 µM] in the assay with K-562 leukemia; 109% [8.25 µM] in the assay on MALME-3M melanoma; 101% [8.25 µM] in the assay on MDA-MB-231 breast; 79.4% [8.25 µM] in the assay with RXF 393 renal; 86.2% [8.25 µM] with SF-268 CNS. The growth is 102% [8.25 µM] in the assay on SF-295 CNS; 99.9% [8.25 µM] with SF-539 CNS; 106% [8.25 µM] in the assay with UACC-257 melanoma; 103% [8.25 µM] in the assay on M14 melanoma; 104% [8.25 µM] in the assay with HCT-15 colon; 108% [8.25 µM] in the assay with HT29 colon. For the same compound, the growth in the assay with SNB-75 CNS was 88.6% [8.25 µM]; in the assay with SNB-19 CNS it was 98.1% [8.25 µM]; with U251 CNS, 94.6% [8.25 µM]; in the assay on SK-MEL-5 melanoma, 96% [8.25 µM]; in the assay with UACC-62 melanoma it was 99.6% [8.25 µM]; in the assay on LOX IMVI melanoma, 97.3% [8.25 µM]. Also, in the assay with SK-MEL-28 melanoma, the growth was 97.5% [8.25 µM].

Values taken from PubChem BioAssay (NCI).
